Screening data as filed in PubChem.
DT40 TDP1 CPT: qHTS for Inhibitors of human tyrosyl-DNA phosphodiesterase 1 (TDP1): qHTS in cells in presence of CPT; chicken DT40 Tdp1-/-;hTDP1 cells + 20 nM CPT, ATP luminescence, 48 h; Potency, µM (top dose mostly 46.2 µM), for inactives: at the highest dose activity change, negative = growth inhibition, actives largely listed as inhibitors; 12% of 420,000 active; AID 686979, 2013; note: potency is the fitted concentration of half-maximal effect; nearly all actives have a fitted effect of over 55% in size
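Chicken DT40 Tdp1-/- cells stably complemented with human TDP1 were seeded at 400 cells/well in medium containing 20 nM camptothecin, exposed to pin-transferred compounds, and grown at 37 °C for at least 48 hr. Viability was read as ATP luminescence.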
ELG1 repair inh: qHTS screen for small molecules that inhibit ELG1-dependent DNA repair in human embryonic kidney (HEK293T) cells expressing luciferase-tagged ELG1 | HEK293T ELG1-luciferase reporter, luminescence, 16 h; DNA damage induced by 5-fluorouridine | Potency, µM (top dose mostly 46.1 µM), for inactives: at the top dose activity change, negative = inhibition, hits mostly inhibitors | 2.3% of 330,000 active; note: potency is the fitted concentration of half-maximal effect; nearly all actives have a fitted effect of over 55% in size
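DMSO vehicle served as the neutral condition. Each well held 2,000 cells given 5-fluorouridine plus compound; after 16 hr at 37 °C/5% CO2, ONE-Glo was added and luciferase measured 30 min later.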
TDP1 cell noCPT: qHTS for Inhibitors of human tyrosyl-DNA phosphodiesterase 1 (TDP1): qHTS in cells in absence of CPT; DT40 Tdp1-/- hTDP1 cells, no CPT, ATP luminescence, 48 h; Potency, µM (titrated, usually from 46.2 µM), without a hit: top-dose activity change, negative = growth inhibition, usual class: inhibitors; 15% of 420,000 active; note: potency is the fitted concentration of half-maximal effect; nearly all actives have a fitted effect of over 55% in size
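Chicken DT40 Tdp1-/- cells complemented with human TDP1, screened without camptothecin (DMSO vehicle only), 400 cells/well. Compounds pin-transferred, cells incubated at 37 °C for at least 48 hr. Growth read as ATP-dependent luminescence (CellTiter-Glo, 30 min at RT).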
IL-1B inflam inh: qHTS for Inhibitors of Inflammasome Signaling: IL-1-beta AlphaLISA Primary Screen | THP-1 LPS/ATP IL-1B secretion, AlphaLISA, 16 h; hits give low values | activity change, % at 57.5 µM | 4.7% of 360,000 active | AID 743279, 2014; in the data active = activity change below about -50%; inconclusive = mostly about -30% to -49%
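THP-1 cells pretreated 1 hr with compounds (up to 57.5 uM final), then stimulated with LPS (250 ng/mL final) plus ATP (1.25 mM final); secreted IL-1B measured by AlphaLISA after 16 hr, decreased signal indicating inhibition.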
Gal4-VP16 FLuc: VP16 counterscreen qHTS for inhibitors of ROR gamma transcriptional activity; Drosophila S2 Gal4-VP16 UAS-luciferase, luminescence, 20 h; 3.5% of 310,000 active; Potency, µM (titrated, usually from 53.6 µM), for the others: top-dose activity, negative = inhibition, actives largely listed as inhibitors; AID 2546, 2010;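 note: Gal4-VP16 expression switched on by copper sulfate through the metallothionein promoter; potency is the fitted concentration of half-maximal effect; nearly all actives have a fitted effect of over 50% in size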
RORgamma inh: qHTS for inhibitors of ROR gamma transcriptional activity. Nuclear receptor ROR-gamma (Mus musculus), P51450. Drosophila S2 Gal4-RORgamma UAS-luciferase reporter, 20 h. Potency, µM (doses to about 53.6 µM), for inactives: at the top dose activity change, negative = inhibition, actives largely listed as inhibitors. 5.4% of 310,000 active; note: potency is the fitted concentration of half-maximal effect; nearly all actives have a fitted effect of over 60% in size
Target sequence (P51450 whole entry, looked up, the tested form may be a part): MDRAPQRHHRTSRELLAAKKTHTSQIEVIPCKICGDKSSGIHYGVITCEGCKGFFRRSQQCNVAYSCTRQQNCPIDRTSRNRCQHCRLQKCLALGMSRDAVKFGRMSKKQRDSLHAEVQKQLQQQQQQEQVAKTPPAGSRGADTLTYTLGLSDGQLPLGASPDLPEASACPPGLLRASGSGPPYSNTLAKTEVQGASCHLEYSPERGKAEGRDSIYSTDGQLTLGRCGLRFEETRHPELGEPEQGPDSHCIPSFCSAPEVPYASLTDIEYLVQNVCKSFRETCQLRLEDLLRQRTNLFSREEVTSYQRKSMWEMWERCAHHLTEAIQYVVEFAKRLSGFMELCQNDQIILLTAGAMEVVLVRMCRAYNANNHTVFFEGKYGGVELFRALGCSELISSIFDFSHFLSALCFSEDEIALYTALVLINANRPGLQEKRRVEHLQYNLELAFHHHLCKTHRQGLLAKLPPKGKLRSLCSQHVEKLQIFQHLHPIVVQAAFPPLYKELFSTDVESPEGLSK
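Luciferase reporter read in Schneider cells carrying Gal4-RORγ (mouse) and UAS-Photinus luciferase; cells given compound 1 h before 700 uM copper sulfate induction, then incubated 20 h at ambient temperature.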
Starred values were filed as active, the others as inactive; ? = inconclusive; · = no result shown; [ ] = dose if it differs, or a comment. Only some compounds are listed: those with a hit (about 21% of all), similar ones and a draw of the others. Unless noted, calls come from the whole dose curve; as a rule, active = well fitted curve in the direction sought with a large enough effect; inconclusive = small, poorly fitted or top-dose-only effect, or another doubt; inactive = no such curve, though single readings can be large; an effect the other way counts as inactive or inconclusive. % is set by controls: 0 for no effect and ±100 for the full control effect.

SMILES | DT40 TDP1 CPT | ELG1 repair inh | TDP1 cell noCPT | IL-1B inflam inh | Gal4-VP16 FLuc | RORgamma inh
COc1ccc(-c2cn3c(n2)sc2cc(C(=O)NCC(C)c4ccccc4)ccc23)cc1 (stereo unspecified) | ? | · | 5.8µM* | · | · | ·
Cn1cc(CN2CCC(CO)CC2)c(-c2ccc(Oc3ccccc3)cc2)n1 | ? | 3.4% | ? | 42.0 | 1.4% | 4.3%
COc1ccc(C2=Nn3c(nnc3-c3cc(OC)cc(OC)c3)SC2)cc1 | · | · | · | · | -23.6% | -7.8%
Cc1ccc(N2CCN(C(C(=O)Nc3c(C)cccc3C)c3cc4ccccc4o3)CC2)cc1 (stereo unspecified) | 13µM* | · | 13µM* | 4.0 | · | ·
Cc1ccc(NC(=O)c2cc(-c3ccco3)on2)cc1C | ? | ? | ? | -11.9 | 1.3% | 27.0%
NS(=O)(=O)c1ccc(N/C=C\C(=O)c2ccc(F)cc2)cc1 | -8.8% | ? | ? | -1.5 | ? | 36.6%
COC(=O)C1=CN(c2ccc(OC)cc2OC)C(N)=C(C#N)C1c1ccc(OC)cc1 (stereo unspecified) | ? | · | 20.6µM* | -6.0 | · | ·
O=c1c2ccc([N+](=O)[O-])cc2ncn1CCOc1cccc(Br)c1 | ? | 18.3µM* | 10.3µM* | 12.7 | 7.5% | -4.5%
O=C(Nc1ccccc1NC(=O)NC1CCCCC1)NC1CCCCC1 | ? | 11.2% | ? | -68.9* | · | -2.0%[0.365 µM]
O=C(/C=C/c1ccc2c(c1)OCO2)c1ccc(O)cc1O | ? | · | ? | -94.5* | · | ·
Cc1ccc(S(=O)(=O)NCN2C(=O)c3ccccc3C2=O)cc1 | -2.5% | · | -22.9% | 0.0 | · | ·
O=C(Nc1nnc(-c2ccco2)o1)C1CC1 | 2.4% | 6.1% | -2.2% | -7.4 | ? | 10µM*
CCOC(=O)c1cccc(NC(=O)CC2C(=O)N(c3ccc(C)cc3)C(=O)N2Cc2cccc(OC)c2)c1 (stereo unspecified) | 18.4µM* | · | ? | · | · | ·
Fc1ccc(-c2nc3ccccn3c2NCc2ccc3c(c2)OCO3)cc1 | ? | -7.8% | ? | -14.3 | -21.9% | ?
Cc1cc(C)cc(C(=O)NCCn2cc(C(=O)N3CCSCC3)nn2)c1 | 10.7%[9.04 µM] | · | -10.0% | · | · | ·
S=C(NCCc1ccccn1)Nc1cc(Cl)cc(Cl)c1 | -27.0% | ? | -16.3% | -77.1* | ? | 5.01µM*
Cc1cc(C)cc(NC2=C(N)C(=O)c3ccccc3C2=O)c1 | ? | ? | 14.0% | -6.9 | -5.7% | -11.3%
NCCO | 6.4%[92.5 µM] | · | 7.3%[92.5 µM] | · | 8.1% | -29.5%
O=C(Nc1ccccc1)c1nc[nH]c1C(=O)NCCN(CCNC(=O)c1[nH]cnc1C(=O)Nc1ccccc1)CCNC(=O)c1[nH]cnc1C(=O)Nc1ccccc1 | ? | ? | 23.1µM* | -25.8 | · | ·
CCN1CCN(CCCNC(=O)c2ccc3c(c2)N(Cc2ccccc2)CCS3)CC1 | 23.1µM* | 3.0% | ? | -27.1 | 11.2% | 1.1%
O=C(c1cncc(Br)c1)N1CCc2ccccc2C1 | ? | 5.8µM* | ? | -3.3 | 2.0% | -2.4%
CC(=O)N[C@@H](Cc1ccc(O)cc1)C(=O)O | -3.4% | · | -4.9% | · | -11.4% | -12.0%
CCc1cc(C(=O)N2CCc3c([nH]c4ccccc34)C2c2ccc(OC)cc2F)no1 (stereo unspecified) | ? | 1.8% | 23.1µM* | ? | 5.9% | 27.1%
CCC(=O)NC(=S)Nc1cccc(-c2nc3ncccc3o2)c1 | ? | 8.6% | ? | -0.8 | -18.0% | 12.6µM*
C(=C\c1ccccn1)/c1ccccc1 | -6.2% | · | -7.0% | · | · | ·
SMILES | DT40 TDP1 CPT | ELG1 repair inh | TDP1 cell noCPT | IL-1B inflam inh | Gal4-VP16 FLuc | RORgamma inh
COc1ccc(NC(=O)c2cc(-c3ccccc3F)no2)cc1 | -24.6% | · | ? | · | · | ·
COc1cccc(NS(=O)(=O)c2ccc3c(c2)N(C)C(=O)CC(=O)N3C)c1 | -2.7% | · | -16.9% | · | · | ·
CCOc1ccc(N2C(=O)CC(Sc3nc(O)c(CC)c(=O)[nH]3)C2=O)cc1 (stereo unspecified) | 4.8% | · | 19.5% | 6.9 | · | ·
CCOC(=O)[C@]12CCC=C1N(Cc1cccc3ccccc13)C(=O)[C@H](CC(=O)N1CCOCC1)C2 | ? | · | ? | -16.7 | · | ·
COc1ccccc1N(C)S(=O)(=O)c1ccc(C(=O)Nc2ccc3nc(C)sc3c2)cc1 | 16.4µM* | 25.9µM* | ? | 7.4 | -17.7% | ?
COc1ccc(N2C(=O)CC(Sc3nnc(-c4ccccc4F)n3C)C2=O)cc1 (stereo unspecified) | 4.11µM* | 1.2% | 5.17µM* | 18.2 | ? | ?
CCOc1ccc(CN(C)C(=O)CNC(=O)c2cc(OC)c(OC)c(OC)c2)cc1 | 0.8% | -12.3% | -17.9% | 6.0 | -19.7% | -1.0%
CN1CCc2c(sc(NC(=O)C3COc4ccccc4O3)c2C(N)=O)C1 (stereo unspecified) | ? | ? | ? | 0.0 | -4.4% | -23.9%
COc1ccc(OCC(=O)N2N=C(C)CC2(O)C(F)(F)F)cc1 (stereo unspecified) | -8.7% | 10.5% | -13.6% | -8.3 | ? | 6.31µM*
CCSC1=C(C#N)C(c2ccc(Cl)cc2)C2=C(CCCC2=O)N1 (stereo unspecified) | 1.46µM* | -29.5% | 1.46µM* | -9.6 | 0.2% | 20.8%
O=C(Nc1nccs1)C1CCCN1/C=C/C(=O)C(F)(F)F (stereo unspecified) | -6.0% | ? | -1.0% | 8.4 | -8.5% | 4.3%
CCCCNC(=O)c1nc(C2CCN(S(=O)(=O)c3ccc(Cl)cc3)CC2)oc1-c1ccccc1 | 7.31µM* | · | 7.31µM* | 0.0 | · | ·
OCCN(CCO)c1ccc(/C=C/c2ccnc3ccccc23)cc1 | 8.91µM* | · | 14.1µM* | · | · | ·
Cc1ccc(-n2c(=S)[nH]c3c(oc4ccccc43)c2=O)cc1 | 12.5% | ? | -23.1% | 6.8 | -5.2% | 89.7%
COC(=O)c1ccccc1NC(=O)c1nn(C)c2c1COc1ccccc1-2 | -4.9% | · | -1.7% | · | · | ·
CCc1ccc(N2CC(C(=O)N/N=C/c3cc([N+](=O)[O-])ccc3O)CC2=O)cc1 (stereo unspecified) | ? | ? | ? | 164.6 | 10µM* | 4.47µM*
COc1cc(NC(=O)c2cccs2)c(OC)cc1NC(=O)CCC(=O)Nc1ccc(C)cc1 | -32.1% | -7.2% | -24.8% | -12.1 | -0.5% | -22.3%
